Bioassay records (PubChem BioAssay)
The full list was thinned out, with hits kept by preference.
mHTT-CaM PPI inh = mutant huntingtin-calmodulin interaction inhibitors – biochemical, AlphaScreen, primary screen | inhibition, % at 15 µM | AID 1671202, 2021 | AlphaScreen His-mHTT/GST-CaM binding, luminescence | hit rate 3.6% among 190,000;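 also: 0% = both proteins with DMSO and 100% = one protein alone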
Pf apPOL block = Pf-apPOL inhibitors, biochemical, fluorescence | AID 1794808, 2022 | Recombinant Pf-apPOL, molecular beacon fluorescence, 1.5 h | inhibition, % at 10 µM | Plasmodium falciparum apicoplast DNA polymerase (apPOL) | hit rate 0.25% among 210,000
An asterisk follows results filed as active; nt = no result given; ! = not confirmed by another sample. Rule as the data show it: active = inhibition above about 50%; inactive = the rest.

SMILES	mHTT-CaM PPI inh	Pf apPOL block
Oc1cccc2ccc(/C=C/c3ccccc3Cl)nc12	52.0*	5.1
COc1ccc(OC)c(/C=c2\sc3nnc(-c4ccccc4C)n3c2=O)c1	-5.0	-2.9
CC(=O)Nc1cccc(N2CC(C(=O)Nc3ccc(F)cc3C)CC2=O)c1 (configuration not stated)	4.5	87.3*
CN1CCN(c2ccc(/C=C3\Sc4ccccc4C3=O)cc2[N+](=O)[O-])CC1	72.0*	2.2
O=[N+]([O-])c1cnn(-c2cn[nH]c2)c1	-10.5	nt
COc1ccc(N2C(=O)CSC2c2ccc(SC)cc2)cc1Cl (configuration not stated)	10.0	-5.5
Nc1ccc2c(c1)OC1(CCCC1)O2	59.8*!	4.6
CC(C)(C)C(=O)Nc1c(-c2ccc(Cl)cc2)nc2ccccn12	17.3	-11.4
Cc1ccc(Nc2nc(-c3ccncc3)cs2)cc1	9.0	4.0
COc1cccc(CN2CCc3c(cc(C(=O)NCc4cccnc4)n3C)C2)c1	9.3	-4.7
O=[N+]([O-])c1ccc2c(c1)C1C=CCC1C(c1ccc(F)cc1)N2 (configuration not stated)	14.4	-2.8
CC(=O)NC(c1ccco1)c1ccc2cccnc2c1O (configuration not stated)	100.0*	-1.8
O=C(Nc1ccc(Oc2ccc(Cl)cc2)cc1)c1cc2cc([N+](=O)[O-])ccc2oc1=O	2.0	-8.6
Cc1cc(O)c(C(C)C)cc1NC(=O)c1cccc([N+](=O)[O-])c1	1.9	0.0
CC1(C)C(Br)(Br)C1(C)c1ccccc1 (configuration not stated)	-5.0	11.8
S=C(NN=Cc1c(Sc2ccc(Cl)cc2)nc2sccn12)Nc1ccc(Cl)cc1	nt	-9.0
Cc1ccc(N=C(NN)c2ccc3ccccc3n2)cc1	44.6	1.7
Cc1ccc(O)c(CN2CCCn3cccc3C2c2cccc(O)c2)c1 (configuration not stated)	100.3*	-3.9
O=[N+]([O-])c1ccc(C2Nc3cc(Br)ccc3C3C=CCC32)cc1 (configuration not stated)	40.0	nt
O=C(OCC1OC(O)C(O)(COC(=O)c2cc(O)c(O)c(O)c2)C1O)c1cc(O)c(O)c(O)c1 (configuration not stated)	nt	64.2*
COc1ccc(C(=O)N2N=C(c3cccc(Br)c3)CC2(O)C(F)(F)F)cc1 (configuration not stated)	50.0*	0.2
c1csc(CN2CCc3c([nH]c4ccccc34)C2)c1	10.1	1.2
CC(C)NC(=O)c1ccc(OCC2CCCN(C(=O)c3ccoc3)C2)cc1 (configuration not stated)	-9.1	-0.3
O=C(NC1CC(=O)N(Cc2ccccc2)C1)c1ccncc1 (configuration not stated)	-10.8	-1.6
O=C(c1c[nH]c2ccccc12)N1CCC2(CC1)NC(=O)N(Cc1ccccc1Cl)C2=O	98.2*	-7.1
SMILES	mHTT-CaM PPI inh	Pf apPOL block
COc1cccc(C2CC(c3ccc(C)cc3)Nc3ncnn32)c1OC (configuration not stated)	14.0	-6.4
Cn1c(=O)c(-c2ccc(C(=O)NC3CCCCCC3)cc2)nc2ccccc21	-6.0	1.4
COc1ccc(NC(=O)N2CCc3c(c4ccccc4n3C)C2)cc1	50.9*	-3.6
C(=Nc1c2ccccc2nc2ccccc12)c1ccco1	55.8*	nt
O=C(C1CC1)N1CCc2cc(Br)cc(S(=O)(=O)Nc3ccc(F)cc3Cl)c21	11.0	0.0
COc1ccc(CCNC(=O)c2ccc(C(C)C)cc2)cc1	-4.9	3.8
Cc1ccc(C2=NN(C(=O)CN3CCOCC3)C(c3ccccc3Cl)C2)cc1 (configuration not stated)	47.7	-7.1
O=C1OC(c2ccc(Br)o2)=N/C1=C/c1ccc(F)cc1	7.0	-1.4
COc1ccc([N+](=O)[O-])cc1NC(=O)C1CCCCC1	-2.4	-1.9
COc1cc(/C=C2\CC/C(=C\c3ccc(O)c(OC)c3)C2=O)ccc1O	61.0*	-2.6
CCN(c1ccc(F)cc1)S(=O)(=O)c1ccc2[nH]cc(C(=O)NCc3ccco3)c(=O)c2c1	16.0	-7.6
N#CC(=Cc1ccc2c(c1)OCO2)c1cccs1	nt	-9.0
CC(Oc1ccccc1F)C(=O)NCCOc1ccc(-c2ccccn2)nn1 (configuration not stated)	100.3*	-9.1
O=C(O)c1nc2ccccc2c(C(=O)O)c1-c1ccc(O)cc1	-6.0	-0.6
Cc1ccc(Cl)cc1NC(=O)N1CC2CCCN2c2ccccc21 (configuration not stated)	32.3	-2.9
Cc1ccc2[nH]cc(CCN3CC(C(=O)Nc4cc(Cl)ccc4C)CC3=O)c2c1 (configuration not stated)	49.1	-3.9
CC(C)c1noc(C2CCCCN2C(=O)c2nc3ncccn3n2)n1 (configuration not stated)	9.2	-3.8
Cc1c(C)c2cc3c(-c4ccc(F)cc4)coc3cc2oc1=O	1.0	-3.3
COc1ccc(/C=C2/N=C(c3cccc(C)c3)OC2=O)cc1OC	3.0	20.2
O=c1[nH]c2ccccc2n1CCCSc1nc2ccccc2o1	51.0*	-4.8
COc1ccccc1/C=C1\SC(=O)N(CNc2cccc(C)c2)C1=O	58.0*	-0.6
COc1ccc(CNC(=O)c2ncn[nH]2)cc1	87.0*	-5.6
CCOCCCNC(=O)CNC(=O)c1ccc(=O)[nH]c1	-14.2	-0.1
CN(C)c1cccc(OCc2noc(-c3ccccc3Cl)n2)c1	67.5*	-9.3
Cc1c(Br)c([N+](=O)[O-])nn1CC(=O)N1CCCCC1C (configuration not stated)	-1.0	-2.8
SMILES	mHTT-CaM PPI inh	Pf apPOL block
CC1Cc2ccccc2N1C(=O)c1ccc2nc(N3C(=O)CCC3=O)sc2c1 (configuration not stated)	52.0*	-5.0
COc1ccc(-c2coc3c4c(ccc3c2=O)OCN(C2CCCCC2)C4)cc1	13.6	-26.8
COc1ccccc1N1CCN(C(=O)C2CC2)CC1	-6.0	-1.1
O=C(NC(Nc1ccc(Cl)cc1Cl)C(Cl)(Cl)Cl)c1ccco1 (configuration not stated)	51.0*	9.5
Fc1cc(F)cc(-c2nnc(Cc3nc(-c4ccccc4F)no3)o2)c1	-11.9	-7.3
COc1cc(NC(=O)C2CCN(c3nccc4sc(C)cc34)CC2)cc(OC)c1OC	52.1*	-4.1
COc1ccc(CC(=O)Nc2ccc(Nc3ccccc3)cc2)cc1OC	62.2*	-7.0
Cc1ccc(C(=O)Nc2c3c(nn2-c2ccccc2C)CSC3)cc1	43.0	-3.8
O=C(Cc1ccccc1)Nc1ccccc1NC(=O)Cc1ccccc1	1.7	-7.2
O=C(c1ccc(OCC2CCN(C(=O)C3CCCC3)CC2)cc1)N1CCCC1	-2.1	-3.5
Cc1ccc(C(=O)O)cc1-c1ccc(/C=C2/NC(=O)NC2=O)o1	15.0	-0.2
CC(=O)Nc1c(C)c(N)cc(C(=O)O)c1[N+](=O)[O-]	3.0	5.9
